Measured values as given in PubChem BioAssay AID651815 (National Center for Advancing Translational Sciences (NCATS), 2012).
Among all 2,100 compounds or so, about 1,100 (52%) were called active. About 29% were inconclusive and are not listed. Calls follow the shape of the dose curve; as a rule, active = well fitted inhibition curve with a large enough effect; inconclusive = small, poorly fitted or top-dose-only effect; inactive = no such curve, though single readings can be large or run the other way. So high a share suggests a set chosen from earlier hits. Some of the results follow.

molecular target: DNA dC->dU-editing enzyme APOBEC-3F (Homo sapiens) (UniProt Q8IUX4); assay: qHTS for inhibitors of Vif-A3F interactions: Cherry picks counterscreen; conditions: HeLa A3F-eYFP/Vif cells, eYFP fluorescence, 24 h; series mostly up to 46.1 µM; activity, negative = inhibitor: at the top concentration; also: nearly all actives have a fitted effect of over 65% in size
Outline: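 HeLa cells stably expressing A3F-eYFP and Vif, cultured overnight, then treated 24 h at 37 degrees C with compounds at several concentrations; yellow fluorescence (488 nm Ex/500-530 nm Em) imaged on Acumen; MG132 positive control.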
% is scaled to controls: 0 for no effect and ±100 for the full control effect; potency is read from the fitted curve at half-maximal effect.

Sequence of DNA dC->dU-editing enzyme APOBEC-3F (Homo sapiens) (Q8IUX4 whole entry, looked up): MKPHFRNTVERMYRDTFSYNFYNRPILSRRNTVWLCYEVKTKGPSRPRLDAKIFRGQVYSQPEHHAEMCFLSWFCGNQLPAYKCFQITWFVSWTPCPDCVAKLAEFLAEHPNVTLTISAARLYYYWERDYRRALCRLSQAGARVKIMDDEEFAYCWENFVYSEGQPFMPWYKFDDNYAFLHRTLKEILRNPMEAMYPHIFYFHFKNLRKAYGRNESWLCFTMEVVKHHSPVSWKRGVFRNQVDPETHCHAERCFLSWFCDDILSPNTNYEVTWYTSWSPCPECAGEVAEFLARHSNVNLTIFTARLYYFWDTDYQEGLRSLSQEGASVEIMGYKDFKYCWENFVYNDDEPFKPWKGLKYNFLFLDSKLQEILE

| SMILES | Potency | activity, negative = inhibitor |
| --- | --- | --- |
| CCOC(=O)c1ccc(NC(=O)CSc2nc(-c3ccc(F)cc3)cc(C(F)(F)F)c2C#N)cc1 | 18.4 µM (active) | – |
| CN(C)c1ccc(/C=C/c2ccnc3c(N)cccc23)cc1 | 18.4 µM (active) | – |
| N#CC1=C(N)Oc2ccc3ccccc3c2C1c1cccnc1 (stereo not drawn) | 2.8 µM (active) | – |
| COc1cc(SC)ccc1C(=O)N1CCN(c2ccccc2OC)CC1 | 3.53 µM (active) | – |
| Cc1cc(/C=C2\SC(=S)N(Cc3ccco3)C2=O)c(C)n1-c1ccccc1 | 23.1 µM (active) | – |
| O=C(CSc1nc(-c2ccco2)cc(C(F)(F)F)n1)Nc1cccnc1 | 11.2 µM (active) | – |
| Cc1ccc2c(c1)sc(-c1ccc(N(C)C)cc1)[n+]2C | 14.6 µM (active) | – |
| Cc1c(NC(=O)c2csc3c2CCCC3)c(=O)n(-c2ccccc2)n1C | – | 9.75% (inactive) |
| COc1ccccc1-c1cc(NC=O)c2ncc(-c3cccc(C(=O)N(C)C)c3)n2c1 | 14 µM (active) | – |
| COc1ccc2[nH]cc(/C=C/c3cc[n+](C)cc3)c2c1 | 16.4 µM (active) | – |
| COc1cc(OC)c(OC)cc1/C=C1\Oc2cc(OCC(=O)N3Cc4ccccc4C[C@H]3C(=O)O)ccc2C1=O | 1.84 µM (active) | – |
| O=C(CSc1ccccc1)Nc1nc2ccccc2[nH]1 | 8.86 µM (active) | – |
| CN(C)CCCNc1cc(N2CCN(C3CCCCC3)CC2)c2noc3c2c1C(=O)c1ccccc1-3 | 2.59 µM (active) | – |
| COc1ccc(OC)c(NS(=O)(=O)c2ccc(Cl)s2)c1 | 11.2 µM (active) | – |
| CCN1/C(=C\C=C(C(C)=O)C(C)=O)Sc2ccccc21 | 14.6 µM (active) | – |
| CCCCOc1ccc(-c2cc(C(F)(F)F)c(C#N)c(SCC(=O)O)n2)cc1 | 18.4 µM (active) | – |
| Clc1ccsc1-c1csc(-c2cccnc2)n1 | 15.8 µM (active) | – |
| COc1ccc(COn2c(=O)c(C)[n+]([O-])c3ccccc32)cc1OC | – | -14.5% [at 36.9 µM] (inactive) |
| CCN(c1ccc(NC(=O)CCc2nc3sc4c(c3c(=O)[nH]2)CCCC4)cc1)C(C)C | – | -28.5% (inactive) |
| CCN1C(=O)/C(=C/C=C2\N(CC)c3cc(S(=O)(=O)N(C)C)ccc3N2c2ccccc2)SC1=S | 6.27 µM (active) | – |
| COCCN1C(=O)/C(=C/c2ccc(N3CCCC3)cc2)SC1=S | 5.17 µM (active) | – |

| SMILES | Potency | activity, negative = inhibitor |
| --- | --- | --- |
| COc1ccc2nc(C)cc(SCC(=O)N/N=C/c3cccc4ccccc34)c2c1 | 6.27 µM (active) | – |
| CN(C)c1ccc(/C=C/c2ccnc3ccc(N)cc23)cc1 | 23.1 µM (active) | – |
| O=[N+]([O-])c1ccc(N/N=C/c2c[nH]c3ccccc23)cc1 | 16.4 µM (active) | – |
| Nc1c(C(=O)c2ccc(Cl)cc2)sc2nc3c(cc12)CCC3 | 18.4 µM (active) | – |
| Cc1nc2c3cc(F)ccc3n(Cc3ccccc3)c2s1 | 6.27 µM (active) | – |
| Cc1ccc(-c2nc(-c3cc4cccc(OCc5cccc(F)c5)c4oc3=O)no2)cc1 | 23.1 µM (active) | – |
| CCOC(=O)c1cnc(-n2nc(C)cc2C)nc1NNc1nc(-c2ccccc2)cc(-c2ccccc2)n1 | – | 9.12% (inactive) |
| Cc1cc(NC(=O)CSc2nc(-c3cccs3)nc3ccccc23)no1 | 0.994 µM (active) | – |
| Cc1cccc2cc3c(N)c(C(=O)Nc4ccc(N5CCOCC5)cc4)sc3nc12 | 12.5 µM (active) | – |
| Cc1ccc(-c2cc(NC=O)c3ncc(-c4cnn(C)c4)n3c2)cc1 | 5.59 µM (active) | – |
| COc1ccc(/C=N/NC(=O)c2ccccc2Cl)cc1CSc1nc2ccccc2s1 | 4.44 µM (active) | – |
| O=C1OC(/C(=C\Nc2cc(Cl)ccc2O)[N+](=O)[O-])c2ccccc21 (stereo not drawn) | – | -22.5% [at 36.9 µM] (inactive) |
| COc1ccc(NC(=O)c2cc(-c3ccccc3OC)on2)cc1 | 6.27 µM (active) | – |
| Cc1cc(C)n(-c2nc3c(c(=O)[nH]c(=O)n3C)n2CC(O)COc2ccc(Cl)cc2Cl)n1 (stereo not drawn) | 2.23 µM (active) | – |
| COCCNC(=O)C(=O)Nc1ccc2c(c1)N(S(=O)(=O)c1cccs1)CCC2 | 2.23 µM (active) | – |
| CCOc1ccccc1C(=O)Nc1c(C(=O)Nc2ccc(F)cc2)oc2ccccc12 | 0.92 µM (active) | – |
| CCOC(=O)c1cc2n(c1N)-c1ccccc1C2=O | 18.4 µM (active) | – |
| O=C(COc1ccccc1)NC(=S)Nc1cccc2c(O)cccc12 | – | -26.3% [at 36.9 µM] (inactive) |
| NC(=S)N/N=C/c1ccccc1OC(=O)/C=C/c1ccccc1 | – | 6.59% (inactive) |
| CCOC(=O)c1ccc(N=Nc2c(C)c(C#N)c(O)[nH]c2=O)cc1 | – | -26.8% (inactive) |
| COc1cc(C(=O)Nc2ccc3ccccc3c2)cc(OC)c1OC | 3.14 µM (active) | – |

| SMILES | Potency | activity, negative = inhibitor |
| --- | --- | --- |
| O=c1cc(-c2ccccc2)[nH]c2ccccc12 | 2.23 µM (active) | – |
| COc1cc(-c2cnc3c(NC(C)=O)cc(-c4ccccc4CN(C)C)cn23)cc(OC)c1OC | 12.5 µM (active) | – |
| COc1cc(/C=C2\SC(=S)N(Nc3ncc(C(F)(F)F)cc3Cl)C2=O)ccc1O | 20.6 µM (active) | – |
| O=C1S/C(=C/c2ccc(N3CCOCC3)o2)C(=O)N1Cc1c(F)cccc1Cl | 2.23 µM (active) | – |
| CCOC(=O)/C=c1/s/c(=C/c2ccc3cc(OC)ccc3c2)c(=O)n1CC(=O)NCC1CCCO1 (stereo not drawn) | 18.4 µM (active) | – |
| O=C1CC(c2cc(F)ccc2F)c2cc3c(cc2N1)CCC3 (stereo not drawn) | 3.14 µM (active) | – |
| CC(=O)Nc1sc(/C(C#N)=C\c2cccc(Cl)c2)nc1-c1ccc(C)cc1 | 11.6 µM (active) | – |
| OCC[n+]1ccc(/C=C/c2c[nH]c3ccccc23)cc1 | 5.8 µM (active) | – |
| Nc1cccc(CCc2nc3cc4ccccc4cc3[nH]2)c1 | 4.44 µM (active) | – |
| CCS(=O)(=O)c1nn2c(N)c(/C=C3/C=CC(=O)C(OC)=C3)c(=O)nc2s1 | – | 47.2% (inactive) |
| CCS(=O)(=O)C1=NN2C(=N)/C(=C\c3ccc(SCc4ccco4)o3)C(=O)N=C2S1 | – | 11.1% (inactive) |
| CC(=O)Nc1cccc(-c2ccnc3c2CC(C(=O)Nc2ccc4c(c2)OCO4)O3)c1 (stereo not drawn) | 4.44 µM (active) | – |
| O=C(C[n+]1cccc2cc(Cl)ccc21)c1ccc2ccccc2c1 | 20.6 µM (active) | – |
| COc1ccc(OC)c(NC(=O)Cn2c(=O)n(-c3ccc(Cl)cc3)c(=O)c3c(C)c(C)sc32)c1 | 5.8 µM (active) | – |
| CC1(C)Cc2ccccc2C2CC(O)C(=O)N21 (stereo not drawn) | 18.4 µM (active) | – |
| CN(C)/C=N/C1=C(C#N)C(c2cccs2)c2ccc3ccccc3c2O1 (stereo not drawn) | 4.98 µM (active) | – |
| COc1cccc(NC(=O)c2oc3ccc(S(=O)(=O)N4CCC5(CC4)OCCO5)cc3c2C)c1 | 13 µM (active) | – |
| COc1ccccc1OCC(=O)N/N=C/C=C/c1ccc([N+](=O)[O-])o1 | 16.4 µM (active) | – |
| Cc1ccc(NC(=O)C2CCN(S(=O)(=O)c3ccc(Cl)c(C(F)(F)F)c3)CC2)nc1 | – | 0.17% [at 36.9 µM] (inactive) |
| Cc1ccc(CN(C(=O)c2ccccc2F)c2ccccn2)o1 | – | -16.2% (inactive) |
| Cc1sc2ncnc(SCC(=O)NC(C)(C)C)c2c1C | – | 2.59% (inactive) |
